According to PubChem BioAssay:
Calls of active or inactive are those of the source. Unless noted, how the calls were made is not given here.

Assays:
[1] = compounds binding Alexa647 anti-His antibody – biochemical, small-molecule microarray, 635 nm fluorescence, artefact control for SMM control protein annotation, primary screen (AID 1128); conditions: higher = more signal;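 further: score merges feature fluorescence with signal-to-noise for each printed compound spot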
[2] = system: Human papillomavirus type 1a E7 protein (residues 1-88); assay: HPV1a E7 small-molecule binders, primary screen, biochemical, small-molecule microarray, residues 1-88, 635 nm (AID 1129); conditions: small-molecule microarray binding, fluorescence 635 nm; higher = more signal
[3] = target: Focal adhesion kinase 1 (Homo sapiens) (UniProt Q05397); assay: PTK2 protein binding on printed compound slides – biochemical, small-molecule microarray, 635/667 nm fluorescence, BSA, DTT, primary screen (AID 1130); conditions: 635 nm fluorescence, higher = more signal;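 further: composite of spot emission at 667 nm and signal to noise over triplicate slides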
Sequence of Focal adhesion kinase 1 (Homo sapiens) (Q05397 whole entry, looked up): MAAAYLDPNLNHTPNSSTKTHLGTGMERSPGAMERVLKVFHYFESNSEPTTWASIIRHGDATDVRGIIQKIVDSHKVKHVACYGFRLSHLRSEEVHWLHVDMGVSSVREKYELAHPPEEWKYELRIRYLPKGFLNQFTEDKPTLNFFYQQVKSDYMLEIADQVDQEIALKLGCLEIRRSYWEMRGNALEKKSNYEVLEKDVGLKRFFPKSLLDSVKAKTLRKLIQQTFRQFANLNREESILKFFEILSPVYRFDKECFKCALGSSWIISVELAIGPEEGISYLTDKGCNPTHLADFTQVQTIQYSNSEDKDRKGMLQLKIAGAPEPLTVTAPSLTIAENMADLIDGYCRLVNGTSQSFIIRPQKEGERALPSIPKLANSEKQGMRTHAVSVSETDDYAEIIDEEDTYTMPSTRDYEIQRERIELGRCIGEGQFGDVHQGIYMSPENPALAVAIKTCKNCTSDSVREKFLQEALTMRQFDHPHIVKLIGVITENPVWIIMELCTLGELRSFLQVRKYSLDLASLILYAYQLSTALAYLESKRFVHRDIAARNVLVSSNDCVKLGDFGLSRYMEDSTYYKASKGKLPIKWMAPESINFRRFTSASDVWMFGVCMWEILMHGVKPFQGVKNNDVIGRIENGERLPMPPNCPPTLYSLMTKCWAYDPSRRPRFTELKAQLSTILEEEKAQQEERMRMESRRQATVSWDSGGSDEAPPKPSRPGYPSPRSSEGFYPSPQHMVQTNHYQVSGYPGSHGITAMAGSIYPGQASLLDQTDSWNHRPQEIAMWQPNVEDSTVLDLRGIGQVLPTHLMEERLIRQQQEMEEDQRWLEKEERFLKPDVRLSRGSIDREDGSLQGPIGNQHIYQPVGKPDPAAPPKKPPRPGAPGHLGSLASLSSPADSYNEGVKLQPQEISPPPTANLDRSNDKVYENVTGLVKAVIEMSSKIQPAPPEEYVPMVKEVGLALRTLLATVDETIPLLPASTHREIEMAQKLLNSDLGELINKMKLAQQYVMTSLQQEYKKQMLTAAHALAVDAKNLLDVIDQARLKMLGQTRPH

[4] = system: Fibrinogen (Alexa647-labelled); assay: Alexa647-fibrinogen binding to printed small molecules – biochemical, small-molecule microarray, 635/667 nm fluorescence, artefact control for SMM control-protein annotation, profiling panel (AID 1131); conditions: fibrinogen-A647 binding fluorescence, higher = more signal;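 further: z-score merges 667 nm fluorescence with per-spot signal-to-noise over triplicate slides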
[5] = target: Follistatin (Homo sapiens) (UniProt P19883); assay: FST protein binding to printed compounds – biochemical, small-molecule microarray, 635/667 nm fluorescence, primary screen (AID 1132); conditions: 635 nm fluorescence, higher = more signal
Sequence of Follistatin (Homo sapiens) (P19883 whole entry, looked up): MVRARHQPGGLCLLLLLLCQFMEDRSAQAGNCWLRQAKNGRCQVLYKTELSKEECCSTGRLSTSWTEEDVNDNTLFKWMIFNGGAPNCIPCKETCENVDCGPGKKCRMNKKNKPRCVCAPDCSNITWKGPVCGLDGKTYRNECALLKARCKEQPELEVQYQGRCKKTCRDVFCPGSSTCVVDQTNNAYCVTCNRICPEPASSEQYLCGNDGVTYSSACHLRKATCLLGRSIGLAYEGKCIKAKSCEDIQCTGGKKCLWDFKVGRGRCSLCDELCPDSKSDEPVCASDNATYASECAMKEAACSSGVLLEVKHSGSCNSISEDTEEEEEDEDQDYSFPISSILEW

[6] = target: Fibroblast growth factor 2 (Homo sapiens) (UniProt P09038); assay: basic fibroblast growth factor binding to printed compounds – biochemical, small-molecule microarray, 635/667 nm fluorescence, primary screen (AID 1133); conditions: FGF2, fluorescence 635/667, higher = more signal
Sequence of Fibroblast growth factor 2 (Homo sapiens) (P09038 whole entry, looked up): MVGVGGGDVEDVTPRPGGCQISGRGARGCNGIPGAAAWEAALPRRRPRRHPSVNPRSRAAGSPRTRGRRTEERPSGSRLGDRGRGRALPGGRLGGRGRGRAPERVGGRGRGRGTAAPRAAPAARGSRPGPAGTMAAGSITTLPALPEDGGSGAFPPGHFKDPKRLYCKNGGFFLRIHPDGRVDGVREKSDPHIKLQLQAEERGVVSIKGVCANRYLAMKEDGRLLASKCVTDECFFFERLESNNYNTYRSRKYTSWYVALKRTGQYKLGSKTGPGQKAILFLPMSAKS

[7] = JC-1 mitochondrial potential readout, lung cancer cells – cell-based, A549, JC-1 fluorescence, basal, 24 h, 100 nL, profiling panel (AID 1138); conditions: higher = more signal;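 further: A549 lung adenocarcinoma cells under basal conditions with no added stimulus; test concentration not given here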
Lefty1 = Lefty1 protein binding to printed compounds – biochemical, small-molecule microarray, 635/667 nm fluorescence, primary screen (AID 1139); conditions: fluorescence 635/667, higher = more signal
[8] = system: wheat germ agglutinin (Triticum aestivum), Alexa647-labelled; assay: Alexa647-WGA lectin binding to printed small molecules – biochemical, small-molecule microarray, 635/667 nm fluorescence, artefact control for SMM control-protein annotation, profiling panel (AID 1140); conditions: WGA-A647 binding, 635 nm fluorescence, higher = more signal;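 further: score merges 667 nm feature emission with signal to noise over triplicate slides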
[9] = target: Luciferin 4-monooxygenase (Photinus pyralis) (UniProt P08659); assay: inhibition of purified Photinus pyralis luciferase – biochemical, luminescence, purified enzyme, 2006 set, primary screen (AID 1141); conditions: purified firefly luciferase, SteadyGlo luminescence, 30 min; higher = more signal, called active from +8 up or from −8 down;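 further: cell-free assay with purified firefly luciferase at 100 ng per well in PBS; test concentration not given here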
Sequence of Luciferin 4-monooxygenase (Photinus pyralis) (P08659 whole entry, looked up): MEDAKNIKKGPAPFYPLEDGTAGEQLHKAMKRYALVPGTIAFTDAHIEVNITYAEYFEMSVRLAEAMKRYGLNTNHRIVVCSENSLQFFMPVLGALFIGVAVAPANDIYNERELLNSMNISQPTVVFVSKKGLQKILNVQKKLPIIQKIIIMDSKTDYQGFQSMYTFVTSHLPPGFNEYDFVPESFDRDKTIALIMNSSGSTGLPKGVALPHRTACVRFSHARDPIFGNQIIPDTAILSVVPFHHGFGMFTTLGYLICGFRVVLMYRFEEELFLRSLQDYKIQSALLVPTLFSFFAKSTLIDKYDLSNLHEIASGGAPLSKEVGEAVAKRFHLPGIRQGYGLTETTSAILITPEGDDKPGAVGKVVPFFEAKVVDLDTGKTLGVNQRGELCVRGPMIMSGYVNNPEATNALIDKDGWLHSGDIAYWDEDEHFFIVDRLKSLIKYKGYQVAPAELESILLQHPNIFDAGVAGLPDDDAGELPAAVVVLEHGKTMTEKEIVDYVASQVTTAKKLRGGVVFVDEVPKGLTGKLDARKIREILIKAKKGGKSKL

[10] = system: Wnt5a (protein binding on small-molecule microarray); assay: small molecules binding Wnt5a protein – biophysical, small-molecule microarray, 635/667 nm fluorescence, primary screen (AID 1142); conditions: 635 nm fluorescence, higher = more signal;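 further: fluorescence read at 667 nm with signal to noise per printed feature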
[11] = ATP-based viability of Huh7 replicon cells – cell-based, CellTiter-Glo luminescence, basal, 48 h, cytotoxicity control for HCV replication inhibitor project, primary screen (AID 1143); conditions: higher = more signal, called active from +8 up or from −8 down;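 further: Huh7 hepatoma cells carrying a hepatitis C replication reporter with no stimulus; test concentration not given here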
[12] = Pseudomonas biofilm growth suppression – PAO1 strain, BacTiter-Glo luminescence, LB-PBS, primary screen (AID 1144); conditions: P. aeruginosa PAO1 biofilm, 12 h, higher = more signal
[13] = basal CRE-LacZ reporter activity in PC12 – cell-based, unstimulated, primary screen (AID 1145); conditions: no forskolin, luminescence, 4.5 h, higher = more signal, called active from +8 up or from −8 down
[14] = forskolin-driven CRE-LacZ activity in PC12 – cell-based, CRE-LacZ reporter, forskolin-stimulated, primary screen (AID 1146); conditions: luminescence, 4.5 h, higher = more signal, called active from +8 up or from −8 down;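 further: PC12 cells with 6xCRE LacZ reporter stimulated by forskolin 10 µM; beta-galactosidase reporter signal reflecting CREB driven transcription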
[15] = target: Streptavidin (Streptomyces avidinii) (UniProt P22629); assay: compounds binding control protein streptavidin – biophysical, small-molecule microarray, 635/667 nm fluorescence, artefact control for SMM compound annotation, primary screen (AID 1147); conditions: higher = more signal;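 further: signal reflects streptavidin binding to arrayed compounds as a control protein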
Sequence of Streptavidin (Streptomyces avidinii) (P22629 whole entry, looked up): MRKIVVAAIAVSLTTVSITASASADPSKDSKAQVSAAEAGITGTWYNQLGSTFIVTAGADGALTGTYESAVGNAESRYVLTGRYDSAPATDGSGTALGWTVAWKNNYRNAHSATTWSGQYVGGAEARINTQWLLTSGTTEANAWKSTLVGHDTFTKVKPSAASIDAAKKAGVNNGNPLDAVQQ

[16] = probe aInhba binding on compound microarray – biochemical, small-molecule microarray, 635/667 nm fluorescence, primary screen (AID 1148); conditions: higher = more signal;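 further: score merges 667nm spot fluorescence with signal-to-noise for antibody binding to printed compounds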
Torsin-1A (Homo sapiens) [17] = target: Torsin-1A (Homo sapiens) (UniProt O14656); assay: TOR1A wild-type binding on microarray – cell lysate, small-molecule microarray, lysate, 635/667 nm, primary screen (AID 1149); conditions: COS7 hTOR1A-WT lysate, 635 nm fluorescence, higher = more signal
Sequence of Torsin-1A (Homo sapiens) (O14656 whole entry, looked up): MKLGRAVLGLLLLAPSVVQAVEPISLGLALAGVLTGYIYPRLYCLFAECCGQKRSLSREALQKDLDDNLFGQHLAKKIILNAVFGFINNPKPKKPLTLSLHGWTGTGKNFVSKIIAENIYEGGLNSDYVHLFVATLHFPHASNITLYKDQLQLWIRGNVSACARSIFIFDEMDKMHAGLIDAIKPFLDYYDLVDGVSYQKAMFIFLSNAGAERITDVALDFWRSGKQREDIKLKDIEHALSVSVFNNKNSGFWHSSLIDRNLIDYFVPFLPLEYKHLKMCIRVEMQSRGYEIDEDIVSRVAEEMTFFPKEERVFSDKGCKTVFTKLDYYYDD

Torsin-1A (Homo sapiens) [18] = target: Torsin-1A (Homo sapiens) (UniProt O14656); assay: torsin A mutant lysate binding on microarrays – cell lysate, small-molecule microarray, COS7 lysate, 635/667 nm fluorescence, primary screen (AID 1150); conditions: COS7 hTOR1A mutant lysate, 635 nm fluorescence, higher = more signal;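 further: score pools 667 nm emission and signal to noise measuring lysate protein binding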
[19] = system: Sonic hedgehog protein (Shh); assay: Sonic hedgehog microarray binding compounds – biochemical, small-molecule microarray, 635/667 nm fluorescence, primary screen (AID 1151); conditions: 635 nm fluorescence, higher = more signal;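 further: Shh protein binding to compounds spotted on small-molecule microarray slides; score combines spot fluorescence intensity with signal-to-noise across triplicate slides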

Structure (SMILES)	composite z-score [1]	composite z-score [2]	composite z-score [3]	composite z-score [4]	composite z-score [5]	composite z-score [6]	z-score [7]	composite z-score (Lefty1)	composite z-score [8]	z-score [9]	composite z-score [10]	z-score [11]	z-score [12]	z-score [13]	z-score [14]	composite z-score [15]	composite z-score [16]	composite z-score (Torsin-1A (Homo sapiens) [17])	composite z-score (Torsin-1A (Homo sapiens) [18])	composite z-score [19]
C=C(COC)/C(=C/C[C@H](OC(=O)c1ccncc1)c1ccc(CO)o1)c1cnc2ccccc2c1	0.283	1.15	0.382	0.271	1.25	0.222	0.818	1.57	0.734	-1.72 (inactive)	0.304	0.114 (inactive)	-0.268 (inactive)	0.303 (inactive)	-0.499 (inactive)	1.16	-0.0933	0.299	0.732	2.07
CC1CC/C=C\[C@H]2OC34C=CCN(Cc5ccccc5)C(=O)[C@H]3N(C(CO)C(C)C)C(=O)[C@@H]4C2C(=O)O1 (stereo not given in full)	-0.696	-1.03	-0.475	-0.798	-0.528	-0.81	1.32	-0.722	0.389	-1.15 (inactive)	-0.0818	-0.0399 (inactive)	1.09 (inactive)	2.1 (inactive)	1.43 (inactive)	-0.854	-0.0695	0.505	-0.741	-0.0532
O=C(C1N=C(c2ccc(OCCCO)cc2)N(c2ccccc2)O1)N1CCCCC1 (stereo not given)	1.94	1.25	0.634	1	1.05	0.423	0.924	0.168	1.31	-10.6 (active)	0.296	-0.163 (inactive)	1.52 (inactive)	0.0918 (inactive)	1.91 (inactive)	1.56	0.271	0.407	0.854	0.17
NCCCCCNC(=O)[C@@H]1C[C@@H]2C(=O)N[C@@H](CCCCN)C(=O)N2[C@@H]1c1ccc(O)cc1	1.98	1.23	0.294	0.782	1.42	1.74	-0.862	1.57	1.14	-0.364 (inactive)	-0.0113	-0.308 (inactive)	-0.148 (inactive)	0.0205 (inactive)	-0.878 (inactive)	0.811	0.217	0.811	1.59	1.99
O=c1cccc(-c2ccc([N+](=O)[O-])cc2)o1	0.504	0.963	0.21	-0.301	1.28	1.05	-0.233	1.4	0.301	1.68 (inactive)	0.105	-1.88 (inactive)	-0.982 (inactive)	-0.882 (inactive)	0.61 (inactive)	0.315	0.165	-0.0842	0.376	2.19
O=C1O[C@H](c2ccccc2)[C@H](c2ccccc2)N2[C@H]1[C@@H](C(=O)O)[C@]1(C(=O)Nc3ccc(C#CCCO)cc31)[C@H]2c1ccccc1OCCO	0.84	0.0764	0.0281	0.289	0.622	-0.0212	-0.689	0.404	0.842	-0.747 (inactive)	0.248	-0.873 (inactive)	-0.352 (inactive)	-0.195 (inactive)	1.04 (inactive)	-0.18	-0.0986	-0.658	-0.199	0.824
[N-]=[N+]=Nc1ccccc1[C@@H]1OC(c2ccc(OCCCO)cc2)=N[C@]1(Cc1ccccc1)C(=O)N1CCCCC1	0.782	1.24	0.218	1.02	1.21	0.768	-1.07	0.816	1.03	-5.31 (inactive)	0.906	-4.4 (inactive)	0.316 (inactive)	0.241 (inactive)	-0.894 (inactive)	1.38	0.134	0.551	1.37	1.15
C=CCC(OC(C)=O)[C@@H]1[C@@H](N(Cc2ccc(-c3cccc(C(F)(F)F)c3)o2)C(=O)c2ccc(-c3ccccc3)cc2)c2cc(OCCCO)ccc2N1C(=O)Cc1ccc2ccccc2c1 (stereo not given in full)	-0.0298	-0.504	0.0827	0.229	0.438	-0.482	0.0819	-0.175	-0.0916	0.429 (inactive)	-0.276	-0.165 (inactive)	-0.184 (inactive)	0.572 (inactive)	0.368 (inactive)	-0.368	-0.113	-1.21	-1.1	-0.0629
CCCC1(C(=O)OC)C=C2C(=C(C)C(=O)C2C)CN1 (stereo not given)	2.81	-0.0152	0.0853	0.892	0.503	-0.343	0.511	-0.451	0.594	2.26 (inactive)	0.0439	0.442 (inactive)	-0.473 (inactive)	2.3 (inactive)	2.15 (inactive)	-0.381	0.0487	0.149	-0.0341	-0.552
